Measured values published in PubChem BioAssay AID720648 (The Scripps Research Institute Molecular Screening Center, 2013).
About 3,100 (0.84%) of roughly 370,000 compounds were called active.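 How the source made its calls: active means inhibition above the mean of compounds lying between control limits plus 3 SD, set per campaign (cut at about 8.5% in these data); inactive means the rest.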 This excerpt belongs to a sample that is enriched for actives.

Molecular target: Disintegrin and metalloproteinase domain-containing protein 17 (Homo sapiens) (UniProt P78536)
Sequence (P78536 215-824 limits assumed): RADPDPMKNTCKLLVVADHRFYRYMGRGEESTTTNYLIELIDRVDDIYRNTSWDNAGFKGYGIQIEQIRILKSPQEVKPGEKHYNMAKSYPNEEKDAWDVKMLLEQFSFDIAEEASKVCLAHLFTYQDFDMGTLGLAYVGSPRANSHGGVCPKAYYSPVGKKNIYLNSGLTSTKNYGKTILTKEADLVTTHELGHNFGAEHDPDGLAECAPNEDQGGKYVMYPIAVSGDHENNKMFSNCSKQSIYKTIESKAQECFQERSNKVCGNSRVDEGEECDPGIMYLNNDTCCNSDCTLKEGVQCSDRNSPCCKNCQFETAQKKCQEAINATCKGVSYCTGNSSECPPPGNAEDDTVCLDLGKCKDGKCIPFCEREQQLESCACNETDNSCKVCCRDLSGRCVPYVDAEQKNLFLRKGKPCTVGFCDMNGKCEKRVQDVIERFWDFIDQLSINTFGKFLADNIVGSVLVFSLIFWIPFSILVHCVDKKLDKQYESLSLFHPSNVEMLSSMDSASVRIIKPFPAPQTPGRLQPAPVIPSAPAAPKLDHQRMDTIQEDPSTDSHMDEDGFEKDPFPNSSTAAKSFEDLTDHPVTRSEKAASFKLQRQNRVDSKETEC
Test: ADAM17 inhibitors, primary screen, biochemical, QFRET (AID 720648);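 further: 0% = DMSO-only wells as the low control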
Details: recombinant ADAM17, EDANS/DABCYL FRET peptide cleavage; at 6.95 µM; hits give high values

SMILES | inhibition
COC(CNC(=O)[C@H](Cc1ccccc1)NC1(C(=O)NC2CCCCC2)CCCCC1)OC | -1.27% (inactive)
CC(c1ccc(N)cc1)c1cn(C)c2ccccc12 (centres undefined) | 1.58% (inactive)
COC(=O)C12C=C3CC(c4ccccc4)=C3C(=O)N1Cc1[nH]c3ccccc3c1C2 (centres undefined) | -5.87% (inactive)
CC(C)c1ccc(NC(=S)NC2CC3C=CC2C3)cc1 (centres undefined) | 1.36% (inactive)
C[C@H](C(=O)N(C)c1ccccc1)[C@@H](O)c1ccc(Cl)cc1 | -3.74% (inactive)
CCOc1c(Br)cc(/C=C2\C(=O)N(CCC#N)N=C2C)cc1OC | 8.65% (active)
CC(C)(C)OC(=O)CNC(=O)c1[nH]cnc1C(=O)N[C@@H](Cc1ccccc1)C(=O)OCc1ccccc1 | 11.2% (active)
COc1ccc(C(=O)C2CCCN(S(=O)(=O)c3cccc(C)c3)C2)c(C)c1 (centres undefined) | 12.6% (active)
Cc1ccc(S(=O)(=O)c2c(COC(=O)c3cccc(Cl)c3)c(-c3ccccc3)nn2C)cc1 | -0.5% (inactive)
CCCCCCCCNS(=O)(=O)/C=C/c1cc(C)ccc1CNC(=O)OC(C)(C)C | -2.49% (inactive)
Cc1cc(C)cc(OCC(=O)O/N=C(\N)Cc2ccc([N+](=O)[O-])cc2)c1 | 3.53% (inactive)
COC(C(=O)Nc1ccc(S(=O)(=O)Nc2ccc(C)c(C)c2)cc1)c1ccccc1 (centres undefined) | 9.01% (active)
CCn1c(SCC(C)=O)nc2sc3c(c2c1=O)CCCC3 | -1.68% (inactive)
C=C1C(C(C)C)N(C)C2=NC(c3ccccc3)CC(=O)N12 (centres undefined) | -5.62% (inactive)
C=CCN1C(=O)[C@@H](CC(=O)N2CCN(C(=O)OCC)CC2)[C@]2(C(=O)OCC)CCCCC/C=C/12 | -4.2% (inactive)
COc1ccc(-c2cnc3c(c2)C(=O)N([C@H](C)CO)C[C@@H](C)[C@H](CN(C)Cc2ccccc2)O3)cc1 | 2.22% (inactive)
O=S(=O)(Nc1ccc(Oc2ncccn2)c(Cl)c1)c1ccc(F)cc1 | -3.11% (inactive)
Cc1cccc(OCCCC(=O)Nc2ccc(S(=O)(=O)N3CCCC3)cc2)c1 | 3.89% (inactive)
CCOC(=O)[C@@]12CCC3=C1N(CCC3)C(=O)[C@H](CC(=O)N1CCN(C(=O)c3ccco3)CC1)C2 | -6.34% (inactive)
CCOC(=O)c1c(S(=O)(=O)Nc2cccc(Cl)c2)c(C)n(C)c1C | -9.22% (inactive)
COc1ccc(N2CCN(CCNS(=O)(=O)c3ccc(C(C)(C)C)cc3)CC2)cc1 | 1.38% (inactive)
COc1ccc(CSc2nnc(SCC(=O)Nc3ccccc3C(F)(F)F)s2)cc1 | 1.07% (inactive)
O=C(CSc1nnc(Nc2ccccc2)s1)Nc1cccnc1Cl | 8.69% (active)
CCOC(=O)c1cccc(NC(=O)CN(c2ccc(C)cc2)S(=O)(=O)c2c(C)noc2C)c1 | 7.3% (inactive)
